# Results reported in the supplement of paper PMC8728848.
# This excerpt belongs to a sample that is enriched for the strongest signals.
# B1: Tachylectin-2 (Tachypleus tridentatus), TAL2_TACTR (protein)
# chain: VGGESMLRGVYQDKFYQGTYPQNKNDNWLARATLIGKGGWSNFKFLFLSPGGELYGVLNDKIYKGTPPTHDNDNWMGRAKKIGNGGWNQFQFLFFDPNGYLYAVSKDKLYKASPPQSDTDNWIARATEIGSGGWSGFKFLFFHPNGYLYAVHGQQFYKALPPVSNQDNWLARATKIGQGGWDTFKFLFFSSVGTLFGVQGGKFYEDYPPSYAHDNWLARAKLIGNGGWDDFRFLFF
# Columns and labels:
# Experiment in all cases: glycan array binding signal (z-score within array); higher = stronger binding
# Settings in all cases: glycan notation: IUPAC condensed, linker removed
# Fuc(a1-2)Gal(b1-4)GlcNAc = biological target: Fuc(a1-2)Gal(b1-4)GlcNAc
# In short: (§1)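 Glycan array data came from 3228 arrays in the Consortium for Functional Glycomics database, and only arrays with an available protein sequence were kept. Glycan names were put into IUPAC-condensed notation, and columns mapping to the same glycan were averaged. The binding signal is a within-array Z-score, averaged across arrays of one protein sequence run at different concentrations or buffers and across linkers. A negative Z-score can be read as non-binding.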
# [1] = biological target: Fuc(a1-2)[Gal(a1-4)]Gal(b1-4)GlcNAc
# In short: as §1
# [2] = biological target: Fuc(a1-2)[GalNAc(a1-3)]Gal(b1-4)GlcNAc(b1-2)Man(a1-3)[Fuc(a1-2)[GalNAc(a1-3)]Gal(b1-4)GlcNAc(b1-2)Man(a1-6)]Man(b1-4)GlcNAc(b1-4)GlcNAc
# In short: as §1
# [3] = biological target: Fuc(a1-2)[GalNAc(a1-3)]Gal(b1-4)GlcNAc(b1-3)Gal(b1-4)GlcNAc
# In short: as §1
# [4] = biological target: Fuc(a1-2)[GalNAc(a1-3)]Gal(b1-4)GlcNAc(b1-3)Gal(b1-4)GlcNAc(b1-3)Gal(b1-4)GlcNAc
# In short: as §1
# [5] = biological target: Fuc(a1-2)[GalNAc(a1-4)]Gal(b1-4)GlcNAc
# In short: as §1
# [6] = biological target: Gal(a1-4)Gal(b1-4)GlcNAc(b1-3)Gal(b1-4)Glc
# In short: as §1
# Gal(a1-4)GlcNAc = biological target: Gal(a1-4)GlcNAc
# In short: as §1
# [7] = biological target: Gal(b1-3)GlcNAc(b1-3)Gal(b1-4)Glc
# In short: as §1
# [8] = biological target: Gal(b1-3)GlcNAc(b1-3)Gal(b1-4)GlcNAc
# In short: as §1
# [9] = biological target: Gal(b1-4)GlcNAc(b1-2)Man(a1-3)[GlcNAc(b1-2)Man(a1-6)]Man(b1-4)GlcNAc(b1-4)GlcNAc
# In short: as §1
# [10] = biological target: Gal(b1-4)GlcNAc(b1-2)[Gal(b1-4)GlcNAc(b1-4)]Man(a1-3)[Gal(b1-4)GlcNAc(b1-2)[Gal(b1-4)GlcNAc(b1-6)]Man(a1-6)]Man(b1-4)GlcNAc(b1-4)GlcNAc
# In short: as §1
# [11] = biological target: Gal(b1-4)GlcNAc(b1-3)Gal(b1-4)GlcNAc
# In short: as §1
# [12] = biological target: Gal(b1-4)GlcNAc(b1-3)[Gal(b1-4)GlcNAc(b1-6)]Gal(b1-4)GlcNAc
# In short: as §1
# [13] = biological target: Gal3S(b1-4)[Fuc(a1-3)]Glc
# In short: as §1
# Gal6S(b1-4)Glc = biological target: Gal6S(b1-4)Glc
# In short: as §1
# GalNAc(a1-3)GalNAc = biological target: GalNAc(a1-3)GalNAc
# In short: as §1
# [14] = biological target: GlcNAc(a1-4)Gal(b1-4)GlcNAc(b1-3)Gal(b1-4)GlcNAc(b1-3)Gal(b1-4)GlcNAc
# In short: as §1
# [15] = biological target: GlcNAc(a1-6)Gal(b1-4)GlcNAc
# In short: as §1
# GlcNAc(b1-3)Man = biological target: GlcNAc(b1-3)Man
# In short: as §1
# [16] = biological target: GlcNAc(b1-3)[GlcNAc(b1-4)][GlcNAc(b1-6)]GlcNAc
# In short: as §1
# [17] = biological target: GlcNAc(b1-4)Gal(b1-4)GlcNAc
# In short: as §1
# [18] = biological target: GlcNAc(b1-4)GlcNAc(b1-4)GlcNAc(b1-4)GlcNAc(b1-4)GlcNAc
# In short: as §1
# GlcNAc(b1-6)GalNAc = biological target: GlcNAc(b1-6)GalNAc
# In short: as §1
# Kdn(a2-3)Gal(b1-3)GalNAc = biological target: Kdn(a2-3)Gal(b1-3)GalNAc
# In short: as §1
# [19] = biological target: Man(a1-2)Man(a1-2)Man(a1-6)[Man(a1-3)]Man
# In short: as §1
# [20] = biological target: Man(a1-2)Man(a1-3)[Man(a1-6)]Man(a1-6)[Man(a1-2)Man(a1-3)]Man(b1-4)GlcNAc(b1-4)GlcNAc
# In short: as §1
# [21] = biological target: Man(a1-3)[Man(a1-6)]Man(a1-6)[Man(a1-3)]Man
# In short: as §1
# [22] = biological target: Neu5Ac(a2-3)Gal(b1-4)GlcNAc
# In short: as §1
# [23] = biological target: Neu5Ac(a2-3)Gal(b1-4)GlcNAc(b1-3)Gal(b1-3)GlcNAc
# In short: as §1
binder,measurement,setting,value
B1,glycan array binding signal (z-score),Fuc(a1-2)Gal(b1-4)GlcNAc,-0.309
same,glycan array binding signal (z-score),[1],-0.436
same,glycan array binding signal (z-score),[2],4.37
same,glycan array binding signal (z-score),[3],4.29
same,glycan array binding signal (z-score),[4],4.11
same,glycan array binding signal (z-score),[5],3.88
same,glycan array binding signal (z-score),[6],-0.296
same,glycan array binding signal (z-score),Gal(a1-4)GlcNAc,0.001
same,glycan array binding signal (z-score),[7],-0.315
same,glycan array binding signal (z-score),[8],-0.357
same,glycan array binding signal (z-score),[9],-0.295
same,glycan array binding signal (z-score),[10],-0.294
same,glycan array binding signal (z-score),[11],-0.367
same,glycan array binding signal (z-score),[12],-0.43
same,glycan array binding signal (z-score),[13],-0.39
same,glycan array binding signal (z-score),Gal6S(b1-4)Glc,-0.268
same,glycan array binding signal (z-score),GalNAc(a1-3)GalNAc,4.41
same,glycan array binding signal (z-score),[14],3.96
same,glycan array binding signal (z-score),[15],4.99
same,glycan array binding signal (z-score),GlcNAc(b1-3)Man,-0.096
same,glycan array binding signal (z-score),[16],-0.413
same,glycan array binding signal (z-score),[17],1.17
same,glycan array binding signal (z-score),[18],0.004
same,glycan array binding signal (z-score),GlcNAc(b1-6)GalNAc,1.42
same,glycan array binding signal (z-score),Kdn(a2-3)Gal(b1-3)GalNAc,-0.296
same,glycan array binding signal (z-score),[19],-0.33
same,glycan array binding signal (z-score),[20],-0.173
same,glycan array binding signal (z-score),[21],-0.344
same,glycan array binding signal (z-score),[22],-0.374
same,glycan array binding signal (z-score),[23],-0.256
